Measured values as given in PMC9911399, “Two distinct binding modes provide the RNA-binding protein RbFox with extraordinary sequence specificity”.
Residue numbers refer to the chain shown, from its start. In all, about 16,000 sequences were measured (“ka relative to ugcaugu”: median about 0.096, highest 2% from about 0.35 on). Many of the other results were omitted from the sample, so the highest values are more common in it than they were.

T1: RBFOX1 RRM RbFoxmut (Fox-RRM*) (Homo sapiens, UniProt Q9NWB1 109-208, R118D;E147R;N151S;E152T)
T1 sequence: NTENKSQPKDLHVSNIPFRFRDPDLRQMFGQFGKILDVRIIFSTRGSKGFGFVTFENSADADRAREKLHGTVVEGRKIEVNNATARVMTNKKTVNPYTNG

B1: CCGAUCU (DNA:RNA)
RNA: GGGAGACCGGAAUUCAGAUUGUCCCCGAUCUUUAAAUCCCGUCGUAGCCACCA
DNA 1: CAATCTGAATTCCGGTCTCCC
DNA 2: TGGTGGCTACGACGGGATT
B2: CACUUGA (DNA:RNA)
RNA: B1 RNA with C26A, G27C, A28U, C30G, U31A
DNA 1: CAATCTGAATTCCGGTCTCCC
DNA 2: TGGTGGCTACGACGGGATT
B3: CACUUAG (DNA:RNA)
RNA: B1 RNA with C26A, G27C, A28U, C30A, U31G
DNA 1: CAATCTGAATTCCGGTCTCCC
DNA 2: TGGTGGCTACGACGGGATT
B4: GAAAGCU (DNA:RNA)
RNA: B1 RNA with C25G, C26A, G27A, U29G
DNA 1: CAATCTGAATTCCGGTCTCCC
DNA 2: TGGTGGCTACGACGGGATT
B5: CAGCAUU (DNA:RNA)
RNA: B1 RNA with C26A, A28C, U29A, C30U
DNA 1: CAATCTGAATTCCGGTCTCCC
DNA 2: TGGTGGCTACGACGGGATT
B6: UUAAACA (DNA:RNA)
RNA: B1 RNA with C25U, C26U, G27A, U29A, U31A
DNA 1: CAATCTGAATTCCGGTCTCCC
DNA 2: TGGTGGCTACGACGGGATT
B7: CCUGGCA (DNA:RNA)
RNA: B1 RNA with G27U, A28G, U29G, U31A
DNA 1: CAATCTGAATTCCGGTCTCCC
DNA 2: TGGTGGCTACGACGGGATT
B8: AUCCAUC (DNA:RNA)
RNA: GGGAGACCGGAAUUCAGAUUGUCCAUCCAUCUUAAAUCCCGUCGUAGCCACCA
DNA 1: CAATCTGAATTCCGGTCTCCC
DNA 2: TGGTGGCTACGACGGGATT
B9: AUGCAUC (DNA:RNA)
RNA: B8 RNA with C27G
DNA 1: CAATCTGAATTCCGGTCTCCC
DNA 2: TGGTGGCTACGACGGGATT
B10: GUCCAUC (DNA:RNA)
RNA: B8 RNA with A25G
DNA 1: CAATCTGAATTCCGGTCTCCC
DNA 2: TGGTGGCTACGACGGGATT
B11: AUGCAUA (DNA:RNA)
RNA: B8 RNA with C27G, C31A
DNA 1: CAATCTGAATTCCGGTCTCCC
DNA 2: TGGTGGCTACGACGGGATT
B12: AUGCAUG (DNA:RNA)
RNA: B8 RNA with C27G, C31G
DNA 1: CAATCTGAATTCCGGTCTCCC
DNA 2: TGGTGGCTACGACGGGATT
B13: AUGCAGA (DNA:RNA)
RNA: B8 RNA with C27G, U30G, C31A
DNA 1: CAATCTGAATTCCGGTCTCCC
DNA 2: TGGTGGCTACGACGGGATT
B14: AACCGUG (DNA:RNA)
RNA: B8 RNA with U26A, A29G, C31G
DNA 1: CAATCTGAATTCCGGTCTCCC
DNA 2: TGGTGGCTACGACGGGATT
B15: GGCUGGA (DNA:RNA)
RNA: B8 RNA with A25G, U26G, C28U, A29G, U30G, C31A
DNA 1: CAATCTGAATTCCGGTCTCCC
DNA 2: TGGTGGCTACGACGGGATT
B16: CUCCGAA (DNA:RNA)
RNA: B8 RNA with A25C, A29G, U30A, C31A
DNA 1: CAATCTGAATTCCGGTCTCCC
DNA 2: TGGTGGCTACGACGGGATT
B17: UGCUACC (DNA:RNA)
RNA: B8 RNA with A25U, U26G, C28U, U30C
DNA 1: CAATCTGAATTCCGGTCTCCC
DNA 2: TGGTGGCTACGACGGGATT
B18: AAAUGCG (DNA:RNA)
RNA: B8 RNA with U26A, C27A, C28U, A29G, U30C, C31G
DNA 1: CAATCTGAATTCCGGTCTCCC
DNA 2: TGGTGGCTACGACGGGATT
B19: UGACUUC (DNA:RNA)
RNA: B8 RNA with A25U, U26G, C27A, A29U
DNA 1: CAATCTGAATTCCGGTCTCCC
DNA 2: TGGTGGCTACGACGGGATT
B20: UCAUAAU (DNA:RNA)
RNA: B1 RNA with C25U, G27A, A28U, U29A, C30A
DNA 1: CAATCTGAATTCCGGTCTCCC
DNA 2: TGGTGGCTACGACGGGATT
B21: GUGCACG (DNA:RNA)
RNA: B8 RNA with A25G, C27G, U30C, C31G
DNA 1: CAATCTGAATTCCGGTCTCCC
DNA 2: TGGTGGCTACGACGGGATT
B22: UUGCACG (DNA:RNA)
RNA: B8 RNA with A25U, C27G, U30C, C31G
DNA 1: CAATCTGAATTCCGGTCTCCC
DNA 2: TGGTGGCTACGACGGGATT
B23: UUGCCCG (DNA:RNA)
RNA: B8 RNA with A25U, C27G, A29C, U30C, C31G
DNA 1: CAATCTGAATTCCGGTCTCCC
DNA 2: TGGTGGCTACGACGGGATT
B24: AUGCACG (DNA:RNA)
RNA: B8 RNA with C27G, U30C, C31G
DNA 1: CAATCTGAATTCCGGTCTCCC
DNA 2: TGGTGGCTACGACGGGATT
B25: ACGUGCG (DNA:RNA)
RNA: B1 RNA with C25A, A28U, U29G, U31G
DNA 1: CAATCTGAATTCCGGTCTCCC
DNA 2: TGGTGGCTACGACGGGATT
B26: AUGCACC (DNA:RNA)
RNA: B8 RNA with C27G, U30C
DNA 1: CAATCTGAATTCCGGTCTCCC
DNA 2: TGGTGGCTACGACGGGATT
B27: UUGCACC (DNA:RNA)
RNA: B8 RNA with A25U, C27G, U30C
DNA 1: CAATCTGAATTCCGGTCTCCC
DNA 2: TGGTGGCTACGACGGGATT
B28: GUGCACC (DNA:RNA)
RNA: B8 RNA with A25G, C27G, U30C
DNA 1: CAATCTGAATTCCGGTCTCCC
DNA 2: TGGTGGCTACGACGGGATT
B29: AUCCACG (DNA:RNA)
RNA: B8 RNA with U30C, C31G
DNA 1: CAATCTGAATTCCGGTCTCCC
DNA 2: TGGTGGCTACGACGGGATT
B30: GUGUCUU (DNA:RNA)
RNA: B8 RNA with A25G, C27G, C28U, A29C, C31U
DNA 1: CAATCTGAATTCCGGTCTCCC
DNA 2: TGGTGGCTACGACGGGATT
B31: UGAUGGG (DNA:RNA)
RNA: GGGAGACCGGAAUUCAGAUUGUCCUGAUGGGUUAAAUCCCGUCGUAGCCACCA
DNA 1: CAATCTGAATTCCGGTCTCCC
DNA 2: TGGTGGCTACGACGGGATT

These binders were tested against T1, RBFOX1 RRM RbFoxmut (Fox-RRM*) (assay: EMSA; HiTS-Eq, 1 nM pool, 10 min; buffer printed only for the single-RNA assays: 10 mM Tris pH 7.5, 150 mM NaCl, 3.4 mM EDTA, 0.001% NP-40, 30 C). Details: tags: His6 N-terminal (pET28a); label: 5' 32P.
Summary of the method: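 Purified RbFox RRM, wild type or mutant, was incubated for 10 min in 50 µL with 1 nM of a 5′-radiolabelled RNA pool carrying 7 randomized nucleotides, whose flanks were annealed to DNA oligonucleotides, over a series of increasing protein concentrations. Unbound RNA was resolved on 8% native PAGE, cut out, reverse-transcribed, barcoded by PCR and sequenced on an Illumina HiSeq 2500. Relative association constants were derived from changes in read counts for each RNA species versus the control reaction and normalised to the cognate motif.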

| Binder | binding signal |
| --- | --- |
| B1 | 0.0341 KA relative to UGCAUGU |
| B2 | 0.114 KA relative to UGCAUGU |
| B3 | 0.16 KA relative to UGCAUGU |
| B4 | 0.0545 KA relative to UGCAUGU |
| B5 | 0.107 KA relative to UGCAUGU |
| B6 | 0.0699 KA relative to UGCAUGU |
| B7 | 0.148 KA relative to UGCAUGU |
| B8 | 0.1 KA relative to UGCAUGU |
| B9 | 0.446 KA relative to UGCAUGU |
| B10 | 0.0764 KA relative to UGCAUGU |
| B11 | 0.161 KA relative to UGCAUGU |
| B12 | 0.951 KA relative to UGCAUGU |
| B13 | 0.125 KA relative to UGCAUGU |
| B14 | 0.109 KA relative to UGCAUGU |
| B15 | 0.0732 KA relative to UGCAUGU |
| B16 | 0.104 KA relative to UGCAUGU |

| Binder | binding signal |
| --- | --- |
| B17 | 0.147 KA relative to UGCAUGU |
| B18 | 0.104 KA relative to UGCAUGU |
| B19 | 0.0822 KA relative to UGCAUGU |
| B20 | 0.103 KA relative to UGCAUGU |
| B21 | 0.66 KA relative to UGCAUGU |
| B22 | 0.612 KA relative to UGCAUGU |
| B23 | 0.178 KA relative to UGCAUGU |
| B24 | 0.551 KA relative to UGCAUGU |
| B25 | 0.182 KA relative to UGCAUGU |
| B26 | 0.132 KA relative to UGCAUGU |
| B27 | 0.181 KA relative to UGCAUGU |
| B28 | 0.167 KA relative to UGCAUGU |
| B29 | 0.135 KA relative to UGCAUGU |
| B30 | 0.101 KA relative to UGCAUGU |
| B31 | 0.0449 KA relative to UGCAUGU |
